Source: PubChem (National Center for Advancing Translational Sciences (NCATS))
An excerpt weighted towards active compounds, which were near 10% of everything screened.
FLuc inh: blocks purified firefly luciferase enzyme activity. actives 2.5% (n = 76,000). AID 1347043. P08659. purified P. pyralis luciferase, luminescence, biochemical. Potency, µM (top dose mostly 115 µM), hits mostly inhibitors; further: nearly all actives have a fitted effect of over 65% in size
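Cell-free enzyme assay, 10nM P. pyralis luciferase, luciferin and ATP each at 10uM. Inhibition profiled over a 6-point titration, read as luminescence.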
NIH3T3 tox: NIH 3T3 cell cytotoxicity; NIH 3T3 viability, CellTiter-Glo ATP luminescence, 48-72 h; actives 4.3% (n = 94,000); Potency, µM (series often up to 96.7 µM), most hits filed as inhibitors; further: nearly all actives have a fitted effect of over 55% in size
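Cytotoxicity was measured by CellTiter-Glo ATP luminescence after 48 or 72 h compound exposure at 37 °C. Mouse NIH 3T3 fibroblasts were seeded at 400 cells/well and dosed by 23 nL pin transfer.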
GPT2 inh: blocks human glutamate pyruvate transaminase 2. Q8TD30. Recombinant GPT2, coupled pyruvate oxidase/HRP Amplex Red fluorescence. Potency, µM (doses to about 57.7 µM), hits mostly inhibitors. actives 0.25% (n = 100,000); further: nearly all actives have a fitted effect of over 60% in size
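Recombinant GPT2 (10ng/uL) with 250uM a-KG and 2mM L-alanine, 30 min at room temperature, in HEPES pH 7.5 buffer. Pyruvate detected by pyruvate oxidase/HRP/Amplex Red fluorescence after 30 min in the dark; AOA (50uM) as positive control.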
hNpr1 antagonist: antagonists of human natriuretic peptide receptor Npr1 | P16066 | HEK293 hNpr1 GloSensor cGMP, ANP-stimulated luminescence | Potency, µM (titrated, usually from 46.3 µM), usual class: inhibitors | actives 1.6% (n = 76,000) | AID 1347048; calls by dose curve; further: nearly all actives have a fitted effect of over 60% in size
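HEK293 cells stably expressing human Npr1 and cGMP GloSensor pGS-40F, loaded 2 h with 2% GloSensor reagent, given compound 30 min at room temperature. Luminescence read before and 20 min after 0.1 nM hNppA.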
HEK cytotox: cytotoxic compounds in HEK 293 cells; HEK 293 viability, ATP luminescence (CellTiter-Glo), 48-72 h; Potency, µM (highest dose often 115 µM), most hits filed as inhibitors; actives 6.6% (n = 94,000); further: nearly all actives have a fitted effect of over 60% in size
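CellTiter-Glo luminescence (cellular ATP) was read after 48 or 72 hr of compound exposure at 37 degree Celsius. Cells were HEK 293 plated at 250 cells/well.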
Npr1 antag conf: hNpr1 antagonism, confirmation assay; shares compounds with hNpr1 antagonist; HEK293 hNpr1 cGMP GloSensor luminescence, ANP-stimulated; Potency, µM (top dose mostly 57.6 µM), usual class: inhibitors; actives 76% (n = 1,400); AID 1347044; calls by dose curve; further: nearly all actives have a fitted effect of over 70% in size
NPR2 antag: hNpr2 antagonism, selectivity versus Npr1 | shares compounds with hNpr1 antagonist | HEK293 hNpr2 GloSensor cGMP luminescence, CNP-stimulated | actives 67% (n = 1,400) | Potency, µM (doses to about 57.6 µM), usual class: inhibitors; calls by dose curve; further: nearly all actives have a fitted effect of over 70% in size
Target sequence (P20594 whole entry, looked up): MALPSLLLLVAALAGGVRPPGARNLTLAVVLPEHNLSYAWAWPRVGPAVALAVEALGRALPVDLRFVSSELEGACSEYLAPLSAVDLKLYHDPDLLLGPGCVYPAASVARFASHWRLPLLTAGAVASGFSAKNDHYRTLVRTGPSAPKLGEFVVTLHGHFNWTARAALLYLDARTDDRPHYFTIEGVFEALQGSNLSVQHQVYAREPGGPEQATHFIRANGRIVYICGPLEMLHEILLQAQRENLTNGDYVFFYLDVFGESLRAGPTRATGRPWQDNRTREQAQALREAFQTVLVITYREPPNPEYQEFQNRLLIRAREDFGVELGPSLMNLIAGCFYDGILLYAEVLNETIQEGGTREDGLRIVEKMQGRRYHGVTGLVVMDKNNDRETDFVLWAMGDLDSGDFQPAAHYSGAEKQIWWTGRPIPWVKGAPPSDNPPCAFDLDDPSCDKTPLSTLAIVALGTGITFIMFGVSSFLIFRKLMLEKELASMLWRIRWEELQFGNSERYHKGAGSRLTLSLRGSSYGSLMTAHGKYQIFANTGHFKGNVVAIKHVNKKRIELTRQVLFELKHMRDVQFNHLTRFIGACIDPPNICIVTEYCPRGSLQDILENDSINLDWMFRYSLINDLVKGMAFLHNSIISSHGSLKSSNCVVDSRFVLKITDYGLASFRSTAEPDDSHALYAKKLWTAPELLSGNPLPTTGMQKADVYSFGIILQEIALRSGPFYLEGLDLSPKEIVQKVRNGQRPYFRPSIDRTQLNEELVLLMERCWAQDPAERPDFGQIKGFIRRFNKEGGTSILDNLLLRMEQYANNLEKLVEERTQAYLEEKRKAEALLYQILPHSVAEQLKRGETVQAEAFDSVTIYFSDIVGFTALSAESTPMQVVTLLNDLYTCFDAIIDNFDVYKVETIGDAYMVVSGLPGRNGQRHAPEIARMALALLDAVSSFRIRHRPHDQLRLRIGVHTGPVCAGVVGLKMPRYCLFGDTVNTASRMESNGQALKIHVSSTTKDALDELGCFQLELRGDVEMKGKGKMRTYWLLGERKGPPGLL
FLuc inh counter: FLuc enzyme inhibition, Npr1 counter-screen; shares compounds with hNpr1 antagonist; purified FLuc enzyme, luminescence, Km substrate; Potency, µM (top dose mostly 57.6 µM), actives largely listed as inhibitors; actives 0.7% (n = 1,400); AID 1347047
GloSensor cGMP: counter-screen for Npr1 antagonists: GloSensor control cell line | shares compounds with hNpr1 antagonist | HEK293 GloSensor cGMP, SNP-stimulated, luminescence | Potency, µM (titrated, usually from 57.6 µM), usual class: inhibitors | actives 69% (n = 1,400); calls by dose curve; further: nearly all actives have a fitted effect of over 70% in size
A number is an active result; - = inactive; ? = inconclusive; . = no result shown; [ ] = another dose, or the depositor's remark. Unless noted, the call rests on the fitted dose curve; in most records, active means well fitted curve in the direction sought with a large enough effect; inconclusive means small, poorly fitted or top-dose-only effect, or another doubt; inactive means no such curve, though single readings can be large; an effect the other way counts as inactive or inconclusive.

SMILES	FLuc inh	NIH3T3 tox	GPT2 inh	hNpr1 antagonist	HEK cytotox	Npr1 antag conf	NPR2 antag	FLuc inh counter	GloSensor cGMP
CCNc1cc(N2CCC(CCC(=O)N3CCCN(c4ncccn4)CC3)CC2)ncn1	-	-	-	?	?	24µM	?	-	24µM
COc1ccc(C2Cn3nnc(C(=O)N4CCN(C(=O)Cc5cccc(F)c5)CC4)c3CO2)cc1 (centres undefined)	-	-	-	?	?	21.7µM	24.3µM	-	19.3µM
O=C(NC1CCCCC1)N[C@H]1[C@H](O)[C@@H](N2CCC(Cc3ccccc3)CC2)[C@@H]2OC[C@H]1O2	-	?	-	-	?	.	.	.	.
NCCn1cc(C(=O)NCCc2noc(-c3ccccc3)n2)nn1	-	-	-	-	-	.	.	.	.
COCC(=O)N1CCC2(CC1)CC(N1CCN(c3ccccn3)CC1)CCO2 (centres undefined)	-	-	-	-	-	.	.	.	.
O=C(NCc1ccc(F)cc1)C1CCN(C(=O)c2ncn3c2COC(c2ccc(Cl)cc2)C3)CC1 (centres undefined)	?	-	-	-	-	.	.	.	.
Cc1cccc(-n2ncc3c2CCCC3NC(=O)c2c(F)ccc(F)c2F)c1C (centres undefined)	-	?	-	5µM	-	11µM	11µM	-	8.6µM
CCOc1ccc(C(=O)N2CCCN(c3cc(-c4ccc(Cl)cc4)[nH]n3)CC2)cc1	-	?	-	?	39.8µM	19.3µM	21.7µM	-	17.2µM
CNc1ncc(C(=O)N2CC[C@@](O)(COC)C(C)(C)C2)cn1	-	-	-	-	-	.	.	.	.
CC(=O)Nc1ccc(CN2CCCC(c3nc4ccc(F)cc4c(=O)[nH]3)C2)cc1 (centres undefined)	-	?	-	-	?	.	.	.	.
Cc1cccc2c1nc1n2[C@@H](CNS(=O)(=O)Cc2ccccc2)COC1	-	?	-	35µM	?	28µM	28µM	-	28µM
CN1CCN(Cc2cn3c(=O)n(C)cc(-c4cccc(OC(F)(F)F)c4)c3n2)CC1	-	?	-	-	?	.	.	.	.
O=C(c1ccncc1)N1CC2CCC(C1)N2Cc1ccc(-c2cccs2)cc1	.	?	-	.	?	4.32µM	5.44µM	-	4.32µM
COc1ccccc1-c1ccc(CN2CCC(NC(=O)Cc3ccccn3)C2)cc1 (centres undefined)	.	?	-	.	?	.	.	.	.
CN(Cc1cccnc1)c1ccc2ncc(Nc3cc(F)cc(N4CCOCC4)c3)n2n1	-	28.2µM	?	?	?	35.3µM	?	-	?
CN(Cc1ncc[nH]1)C(=O)C1CCC(=O)N(CCc2ccccn2)C1 (centres undefined)	-	-	-	-	-	.	.	.	.
CCS(=O)(=O)c1ccc2oc([C@H]3CCN(Cc4cccc(Cl)c4)C3)nc2c1	-	?	-	?	45µM	35µM	35µM	-	?
COc1ccc(OC2CCN(C3CCCC3)CC2)c(C(=O)NCCCN2CCCC2=O)c1	-	-	-	-	-	.	.	.	.
Cc1ccc2nc(C3CCN(Cc4ccc(C#N)cc4)CC3)[nH]c(=O)c2c1	-	?	-	?	?	17µM	?	-	17µM
COc1ccc(C(=O)Nc2ccc(-c3noc([C@@H]4CCCN4Cc4ccc(C(F)(F)F)cc4)n3)cn2)cc1	-	?	-	11µM	?	11µM	14µM	-	9.7µM
Cc1nn2c(c1-c1ccccc1OCc1ccccc1)N(Cc1ccc(C(=O)O)s1)CCC2	-	32µM	-	6.3µM	35µM	5.4µM	7.7µM	-	6.1µM
O=C1NCCCCCN(C(=O)c2ccncc2)[C@H]2CCCC[C@@H]12	-	-	-	-	-	.	.	.	.
O=C(NCc1ccccc1F)c1ccc2c(c1)CN(Cc1ccncc1)CCO2	-	-	-	12.6µM	?	17.2µM	17.2µM	-	10.9µM
CN(C)c1ccc(C(=O)NCC2CCN(c3cc(-c4ccc(Cl)cc4)[nH]n3)CC2)cc1	-	?	-	?	?	?	?	-	?
O=C(C[C@H]1NC(=O)c2ccccc2NC1=O)Nc1ccc(N2CCCS2(=O)=O)cc1	-	-	-	-	-	.	.	.	.
SMILES	FLuc inh	NIH3T3 tox	GPT2 inh	hNpr1 antagonist	HEK cytotox	Npr1 antag conf	NPR2 antag	FLuc inh counter	GloSensor cGMP
CC(C)C1=NOC2(CCN(Cc3c[nH]c4ccccc34)CC2)C1	.	-	-	.	-	.	.	.	.
COc1cccc(-c2ccc(CN3C4CCC3CN(C(=O)c3ccncc3)C4)cc2)c1	.	?	-	.	?	12.2µM	15.3µM	-	13.7µM
O=C(Cc1ccc2c(c1)OCO2)N1CCNc2cnc(Nc3cccc(F)c3)nc2C1	-	?	-	40µM	?	35µM	35µM	-	35µM
COCc1cc(=O)n(CC(=O)Nc2ccc(C)c(C)c2)c(N2CCOCC2)n1	-	-	-	-	-	.	.	.	.
COc1cccc(N2C(=O)NC(=NC3CCCCC3)C23CCN(C(=O)c2ccccc2F)CC3)c1	.	?	-	.	?	.	.	.	.
OC[C@H]1CCN(Cc2ccc(-c3ccn[nH]3)o2)C[C@H]1O	-	-	-	-	-	.	.	.	.
Cc1nn(-c2ccc(F)cc2)c(Oc2ccc(F)cc2F)c1CCC(=O)NCC1CC1	-	?	-	?	?	?	?	-	?
COc1ccc(C(=O)N[C@H]2CO[C@H]3[C@@H]2OC[C@@H]3n2nnnc2Oc2cccc(N(C)C)c2)cc1	-	?	-	7.1µM	?	12µM	12µM	-	9.7µM
O=C(c1ccccc1Br)N1CCN(c2cc(-c3cccs3)[nH]n2)CC1	-	?	-	-	?	.	.	.	.
O=C(O)CCn1ncc2cc(OC3CCN(C(=O)Oc4ccccc4)CC3)ccc21	-	?	-	-	-	.	.	.	.
Fc1cccc(CN2CCC(Oc3ccc(-c4noc(C5CC5)n4)cc3)C2)c1 (centres undefined)	-	?	-	20µM	?	27µM	?	-	?
Cc1ccc(N2CCN(C(=O)C3CCCN(c4cnn(Cc5ccccc5)c(=O)c4)C3)CC2)cc1 (centres undefined)	-	?	-	10µM	25µM	17µM	19µM	-	15µM
